Screening results from PubChem.
Sampled rows, rich in hits. Any-hit rate of the full collection: about 4%.
D1 potentiator: potentiators of human D1 dopamine receptor; HEK293 TREx D1 cells, calcium flux, dopamine EC20 potentiation; potentiation, % at 10 µM; 0.036% of 360,000 active; in the data active means potentiation above about 30%; further: 0% is about no effect
TRHR agonist: agonists of human TRH receptor; P34981; TRHR cells, calcium flux fluo-8, FDSS agonist mode; activation, % at 2 µM; 0.18% of 360,000 active; AID 493084; further: 0% is about no effect
Target sequence (P34981 whole entry, looked up): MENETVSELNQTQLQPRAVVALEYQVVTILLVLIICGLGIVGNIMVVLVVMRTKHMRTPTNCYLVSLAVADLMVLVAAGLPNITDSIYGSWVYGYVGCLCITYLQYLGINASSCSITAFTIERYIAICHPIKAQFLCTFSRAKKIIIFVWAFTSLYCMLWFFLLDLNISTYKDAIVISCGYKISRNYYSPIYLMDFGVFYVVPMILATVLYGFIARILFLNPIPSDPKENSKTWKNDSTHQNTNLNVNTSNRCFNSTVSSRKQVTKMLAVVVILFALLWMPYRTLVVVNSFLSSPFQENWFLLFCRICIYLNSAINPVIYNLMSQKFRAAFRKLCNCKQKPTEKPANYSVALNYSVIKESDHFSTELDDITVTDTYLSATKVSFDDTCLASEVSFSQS
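In this calcium-flux screen, cells bearing human TRHR are dye-loaded with fluo-8, baselined for 10 cycles, then exposed to library compounds; positive kinetic calcium responses during the agonist phase mark hits, with TRH as control.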
D1 antag: antagonists of human D1 dopamine receptor. HEK293 TREx D1 cells, calcium flux, dopamine EC80; active compounds read low. P21728. activity change, negative = inhibition, % at 10 µM. 3.2% of 360,000 active; in the data active means activity change below about -30%; further: on the % scale 0 is the no-effect control and ±100 the full control effect
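Inducible Hek293 Trex D1 cells (tetracycline, overnight, 30 C). Calcium dye 30–90 min RT. Antagonist mode: EC80 dopamine added after 180 s compound read.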
TRHR enhancer: allosterically enhances the human TRH receptor | enhancement, % at 2 µM | TRHR cells, fluo-8 calcium fluorescence, EC20 TRH enhancement | 0.66% of 360,000 active | P34981; in the data active means enhancement above about 30%; further: 0% is about no effect
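Enhancer read-out: after compound pinning and an initial kinetic agonist-mode read, an EC20 of TRH (10 nM final) was injected and fluo-8 calcium signal (Ex 480/Em 530) followed at 1 s/cycle for 100 cycles in TRHR-expressing cells.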
D1 agonist: human D1 receptor agonism; AID 504660; P21728; activation, % at 2 µM; 1% of 360,000 active; HEK293 T-REx D1 cells, calcium flux, agonist mode; further: 0% is about no effect
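Tetracycline-induced HEK293 TREx D1 cells, force-coupled to calcium signalling, were dye-loaded with a no-wash calcium kit. Compound was pin-added after a 10 s baseline. Fluorescence was read kinetically at 1 cycle/s for 180 s, with calcium rises flagged as agonism.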
Glioma ERSR ind: ER stress response induction in glioma; U87-MG GRP78 promoter luciferase reporter, 16 h; AID 602332; 0.02% of 420,000 active; Potency, µM, for the others: top-dose activation, actives largely listed as activators; active means well fitted activation curve with a large enough effect; further: potency means the concentration at half of the fitted maximal effect; series mostly up to about 76 µM; % of control where 0% means no effect; nearly all actives have a fitted effect of over 35% in size
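Stably transfected U87-MG human glioma cells carrying a GRP78-based luminescent sensor were seeded at 1000 cells/well, pin-dosed with compounds and incubated 16 h. Luciferase reagent was then added, and end-point luminescence was read after 10 min at room temperature.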
* hit, by the source's call; ! = a repeat was not active. Unless noted, no stated cut-off is given here; in the data, active means activation above about 30%; inactive means the rest.

What do the screens show for `CN(C)c1ccc(NC2=C(Cl)C(=O)c3ccccc3C2=O)cc1`?
D1 potentiator: -12.6; TRHR agonist: -1.4; D1 antag: -65.7*; TRHR enhancer: -11.4; D1 agonist: 9.1; Glioma ERSR ind: -14.2%

Results for COC(=O)c1[nH]c2ccc(C)cc2c1NC(=O)c1ccccc1[N+](=O)[O-] ?
D1 potentiator: -1.8; TRHR agonist: 0.0; D1 antag: -35.8*; TRHR enhancer: -1.2; D1 agonist: -1.5; Glioma ERSR ind: -3.3%

How did CCCC(CCC)C(=O)Nc1ccncc1 do in these assays?
D1 potentiator: -2.8; TRHR agonist: -0.9; D1 antag: -7.3; TRHR enhancer: 6.2; D1 agonist: 16.6; Glioma ERSR ind: -3.0%

What do the screens show for `O=C(O)CCC(=O)N1CCN(c2ncccn2)CC1`?
D1 potentiator: 2.0; TRHR agonist: 0.5; D1 antag: -31.6*; TRHR enhancer: -6.0; D1 agonist: 3.0; Glioma ERSR ind: -1.3%

Results for C/C(=N/NC(=O)c1ccc(Br)o1)c1cccs1 ?
D1 potentiator: -1.9; TRHR agonist: -0.4; D1 antag: -5.3; TRHR enhancer: -2.2; D1 agonist: 0.0; Glioma ERSR ind: 1.5%

How did Cc1cccc(-n2ncc3c(NCCCN4CCCC4=O)ncnc32)c1 do in these assays?
D1 potentiator: -2.3; TRHR agonist: -0.5; D1 antag: 3.9; TRHR enhancer: 6.0; D1 agonist: 8.6; Glioma ERSR ind: -1.7%

Results for Cc1c(C)n(CC(O)CN2CCCCCC2)c2ccccc12 (configuration not stated) ?
D1 potentiator: -7.2; TRHR agonist: 0.5; D1 antag: -1.2; TRHR enhancer: -1.0; D1 agonist: 6.8; Glioma ERSR ind: -5.9%

Results for COc1ccc(CCn2c(C(C)C)nc3c(c(=O)c4ccccc4n3C)c2=O)cc1 ?
D1 potentiator: -5.2; TRHR agonist: 17.1; D1 antag: -16.1; TRHR enhancer: -6.7; D1 agonist: 140.3*; Glioma ERSR ind: -5.6%

Results for O=C(O)c1cccc(CN2C(=O)c3ccccc3C2=O)c1 ?
D1 potentiator: -3.8; TRHR agonist: -0.2; D1 antag: 8.8; TRHR enhancer: -4.6; D1 agonist: 0.6; Glioma ERSR ind: -3.2%

Results for CN(C)S(=O)(=O)c1ccc(N2CCCC2)c(C(=O)Nc2ccc(F)cc2F)c1 ?
D1 potentiator: -5.0; TRHR agonist: 0.1; D1 antag: -14.5; TRHR enhancer: 2.7; D1 agonist: 2.8; Glioma ERSR ind: -1.9%

How did CN1NC(=O)CC1c1ccccc1 (configuration not stated) do in these assays?
Glioma ERSR ind: -1.3%

How did COc1ccc(C(c2sc3nc(C)nn3c2O)N2CCC(O)CC2)cc1OC (configuration not stated) do in these assays?
D1 potentiator: -8.8; TRHR agonist: -0.4; D1 antag: -0.7; TRHR enhancer: 3.5; D1 agonist: 3.9; Glioma ERSR ind: -0.8%

How did COC(=O)CC1C(=O)NCCN1C(=S)Nc1ccc(F)cc1 (configuration not stated) do in these assays?
D1 potentiator: -5.3; TRHR agonist: 0.5; D1 antag: -36.8*; TRHR enhancer: -2.8; D1 agonist: 2.5; Glioma ERSR ind: -1.9%

Results for CCSC1=NCCN1S(=O)(=O)c1ccccc1 ?
D1 potentiator: -7.8; TRHR agonist: 0.0; D1 antag: 2.2; TRHR enhancer: -0.1; D1 agonist: -3.1; Glioma ERSR ind: -5.5%

What do the screens show for `COc1ccc(NC(=O)Nc2cc(C)cc(C)c2)cn1`?
D1 potentiator: -2.0; TRHR agonist: -0.3; D1 antag: -1.6; TRHR enhancer: 0.4; D1 agonist: 3.9; Glioma ERSR ind: -0.8%

How did COc1cc(C)ccc1OCCOCCOc1ccccc1[N+](=O)[O-] do in these assays?
D1 potentiator: -7.0; TRHR agonist: -1.3; D1 antag: -15.8; TRHR enhancer: -2.9; D1 agonist: 2.6; Glioma ERSR ind: 1.9%

How did CCC1CCCCN1CCCNC(=O)c1cn(C)c2ccc(S(=O)(=O)N3CCOCC3)cc2c1=O (configuration not stated) do in these assays?
D1 potentiator: -4.1; TRHR agonist: 0.7; D1 antag: -12.3; TRHR enhancer: 3.5; D1 agonist: 4.7; Glioma ERSR ind: 1.0%

What do the screens show for `CCc1ccc(NC(=O)C2CCN(S(=O)(=O)c3ccc4c(c3)CC(C)N4C(C)=O)CC2)cc1` (configuration not stated)?
D1 potentiator: -5.2; TRHR agonist: -1.0; D1 antag: -31.1*; TRHR enhancer: -6.0; D1 agonist: 2.9; Glioma ERSR ind: -4.2%

How did CCOC(=O)C1=C(CNCCOc2ccc(OC)cc2)NC(=O)NC1c1ccc2c(c1)OCO2 (configuration not stated) do in these assays?
D1 potentiator: -3.0; TRHR agonist: 0.1; D1 antag: -33.5*; TRHR enhancer: 7.0; D1 agonist: 8.9; Glioma ERSR ind: -4.4%

What do the screens show for `COc1cc(CN(CCN(C)C)Cc2ccccc2)ccc1OCc1ccccc1`?
D1 potentiator: -16.8; TRHR agonist: 0.8; D1 antag: -75.6*; TRHR enhancer: 7.1; D1 agonist: 25.0; Glioma ERSR ind: -1.1%

Results for Cc1cccc(N(CC(=O)NC2CCCC2)C(=O)CCCC(=O)Nc2ccccn2)c1 ?
D1 potentiator: 3.7; TRHR agonist: -0.1; D1 antag: -34.4*; TRHR enhancer: -10.3; D1 agonist: -0.2; Glioma ERSR ind: -2.3%

How did COc1cc(O)c(C(CCN2CCN(c3ccccc3)CC2)c2cc(OC)c(OC)c(OC)c2)c(OC)c1 (configuration not stated) do in these assays?
D1 potentiator: -12.2; TRHR agonist: -0.4; D1 antag: -86.9*; TRHR enhancer: 11.0; D1 agonist: 4.2; Glioma ERSR ind: -3.9%

How did COc1ccc(NC(=O)C2CCCN(CCCc3ccccc3)C2)cc1OCC(C)C (configuration not stated) do in these assays?
D1 potentiator: -6.1; TRHR agonist: -0.4; D1 antag: -2.9; TRHR enhancer: 7.2; D1 agonist: 90.0*; Glioma ERSR ind: -5.9%

What do the screens show for `CN1/C(=C\C=C(/C#N)C(=O)Nc2ccccc2F)C(C)(C)c2ccccc21`?
D1 potentiator: 4.2; TRHR agonist: 114.4*; D1 antag: -18.1; TRHR enhancer: 19.2; D1 agonist: 277.1*; Glioma ERSR ind: 3.3%

What do the screens show for `C[C@H](NC(=O)c1nc[nH]c1C(=O)N[C@@H](Cc1ccccc1)C(=O)OCc1ccccc1)C(=O)OCc1ccccc1`?
D1 potentiator: -1.3; TRHR agonist: 2.9; D1 antag: -30.9*; TRHR enhancer: -3.2; D1 agonist: 17.5; Glioma ERSR ind: inconclusive

What do the screens show for `COc1cc(/C=C2/NC(=O)N(Cc3ccccc3F)C2=O)cc(OC)c1O`?
D1 potentiator: -6.3; TRHR agonist: 6.7; D1 antag: -37.7*; TRHR enhancer: 1.2; D1 agonist: 2.9; Glioma ERSR ind: 0.3%

Results for CC(=O)CCn1c(=O)n(CCC(C)=O)c(=O)n(CCC(C)=O)c1=O ?
D1 potentiator: -2.6; TRHR agonist: -0.7; D1 antag: 8.0; TRHR enhancer: -2.1; D1 agonist: 0.8; Glioma ERSR ind: -6.0%
